Test results: PubChem BioAssay AID1159580 (chemical genetic matrix, 2015)
The whole screen tested about 5,500 compounds, of which about 2,000 (36%) were called active. Inconclusive results (about 18%) are left out. No stated cut-off is given here; in the data, active means normalized growth mostly below about 0.91 (no sharp cut-off); inconclusive means no clear call, values can overlap the other calls; inactive means mostly above about 0.92. This is one part of the list.

Assay: chemical genetic growth profiling, strain panel (AID 1159580);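 further: tested at 20 µM; growth read once vehicle control cultures reached saturation at 30 °C; 1 = growth at the plate median or of vehicle wells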
Details: growth OD

Measured: normalized growth

CN(C)CCN(Cc1ccccc1)c1ccccn1
inactive: S. cerevisiae deletion strains, locus YJR075W, strain HOC1, stronger effect = lower value 1.01 | S. cerevisiae deletion strains, locus YKL009W, strain mrt4, stronger effect = lower value 0.993 | S. cerevisiae deletion strains, locus YKL068W, stronger effect = lower value 0.969 | S. cerevisiae deletion strains, locus YKL085W, strain MDH1 (second series), stronger effect = lower value 0.978 | S. cerevisiae deletion strains, locus YKL085W, strain MDH1, stronger effect = lower value 0.978 | S. cerevisiae deletion strains, locus YKL160W, strain elf1, stronger effect = lower value 1.03 | S. cerevisiae deletion strains, locus YKL190W, strain CNB1, stronger effect = lower value 0.983 | S. cerevisiae deletion strains, locus YKR001C, strain vps1, stronger effect = lower value 0.994 | S. cerevisiae deletion strains, locus YKR026C, strain gcn3, stronger effect = lower value 1 | S. cerevisiae deletion strains, locus YKR091W, strain srl3, stronger effect = lower value 1.01 | S. cerevisiae deletion strains, locus YLL001W, strain dnm1, stronger effect = lower value 1.04 | S. cerevisiae deletion strains, locus YLL026W, stronger effect = lower value 1.02 | S. cerevisiae deletion strains, locus YLL041C, strain sdh2, stronger effect = lower value 1.01 | S. cerevisiae deletion strains, locus YLR027C, strain aat2, stronger effect = lower value 1.01 | S. cerevisiae deletion strains, locus YLR039C, strain RIC1, stronger effect = lower value 0.966 | S. cerevisiae deletion strains, locus YLR058C, strain SHM2, stronger effect = lower value 0.999 | S. cerevisiae deletion strains, locus YLR102C, strain apc9, stronger effect = lower value 0.986 | S. cerevisiae deletion strains, locus YLR113W, strain HOG1, stronger effect = lower value 0.909 | S. cerevisiae deletion strains, locus YLR221C, strain rsa3, stronger effect = lower value 0.988 | S. cerevisiae deletion strains, locus YLR258W, strain gsy2, stronger effect = lower value 1.01 | S. cerevisiae deletion strains, locus YLR262C, strain YPT6 (second series), stronger effect = lower value 1.02 | S. cerevisiae deletion strains, locus YLR262C, strain YPT6, stronger effect = lower value 1.01 | S. cerevisiae deletion strains, locus YLR268W, strain sec22, stronger effect = lower value 0.985 | S. cerevisiae deletion strains, locus YLR320W, strain mms22, stronger effect = lower value 1.01 | S. cerevisiae deletion strains, locus YLR330W, strain CHS5, stronger effect = lower value 0.999 | S. cerevisiae deletion strains, locus YLR342W, strain FKS1 (second series), stronger effect = lower value 1.04 | S. cerevisiae deletion strains, locus YLR342W, strain FKS1, stronger effect = lower value 1.02 | S. cerevisiae deletion strains, locus YLR357W, strain rsc2, stronger effect = lower value 1.03 | S. cerevisiae deletion strains, locus YLR370C, strain arc18, stronger effect = lower value 1.03 | S. cerevisiae deletion strains, locus YLR371W, strain rom2, stronger effect = lower value 0.976 | S. cerevisiae deletion strains, locus YLR384C, strain iki3, stronger effect = lower value 1.01 | S. cerevisiae deletion strains, locus YLR418C, strain cdc73, stronger effect = lower value 1.02 | S. cerevisiae deletion strains, locus YML016C, strain PPZ1, stronger effect = lower value 1.01 | S. cerevisiae deletion strains, locus YML032C, strain rad52, stronger effect = lower value 0.978 | S. cerevisiae deletion strains, locus YML120C, strain ndi1, stronger effect = lower value 1.02 | S. cerevisiae deletion strains, locus YML124C, strain tub3, stronger effect = lower value 0.988 | S. cerevisiae deletion strains, locus YMR058W, strain fet3, stronger effect = lower value 1.02 | S. cerevisiae deletion strains, locus YMR078C, strain ctf18, stronger effect = lower value 0.988 | S. cerevisiae deletion strains, locus YMR125W, strain sto1, stronger effect = lower value 1.02 | S. cerevisiae deletion strains, locus YMR129W, stronger effect = lower value 1 | S. cerevisiae deletion strains, locus YMR205C, strain PFK2, stronger effect = lower value 1.04 | S. cerevisiae deletion strains, locus YMR223W, strain ubp8, stronger effect = lower value 1.02 | S. cerevisiae deletion strains, locus YMR231W, strain pep5, stronger effect = lower value 1 | S. cerevisiae deletion strains, locus YMR263W, strain SAP30, stronger effect = lower value 0.976 | S. cerevisiae deletion strains, locus YMR307W, strain GAS1, stronger effect = lower value 1.06 | S. cerevisiae deletion strains, locus YNL067W, strain RPL9B, stronger effect = lower value 0.985 | S. cerevisiae deletion strains, locus YNL071W, strain lat1, stronger effect = lower value 1.01 | S. cerevisiae deletion strains, locus YNL128W, strain TEP1, stronger effect = lower value 0.987 | S. cerevisiae deletion strains, locus YNL153C, strain GIM3, stronger effect = lower value 0.995 | S. cerevisiae deletion strains, locus YNL183C, strain NPR1, stronger effect = lower value 0.942 | S. cerevisiae deletion strains, locus YNL209W, strain ssb2, stronger effect = lower value 1 | S. cerevisiae deletion strains, locus YNL233W, strain BNI4, stronger effect = lower value 1.01 | S. cerevisiae deletion strains, locus YNL248C, strain rpa49, stronger effect = lower value 1 | S. cerevisiae deletion strains, locus YNL250W, strain rad50, stronger effect = lower value 0.96 | S. cerevisiae deletion strains, locus YNL271C, strain bni1, stronger effect = lower value 0.953 | S. cerevisiae deletion strains, locus YNL298W, strain CLA4, stronger effect = lower value 0.994 | S. cerevisiae deletion strains, locus YNL307C, strain MCK1, stronger effect = lower value 0.989 | S. cerevisiae deletion strains, locus YNL322C, strain KRE1 (second series), stronger effect = lower value 1.02 | S. cerevisiae deletion strains, locus YNL322C, strain KRE1, stronger effect = lower value 0.987 | S. cerevisiae deletion strains, locus YNR049C, strain mso1, stronger effect = lower value 1.02 | S. cerevisiae deletion strains, locus YNR052C, strain pop2, stronger effect = lower value 0.986 | S. cerevisiae deletion strains, locus YOL006C, strain TOP1, stronger effect = lower value 1 | S. cerevisiae deletion strains, locus YOL012C, strain htz1 1.43 | S. cerevisiae deletion strains, locus YOL147C, strain pex11, stronger effect = lower value 0.978 | S. cerevisiae deletion strains, locus YOR001W, strain rrp6, stronger effect = lower value 1.04 | S. cerevisiae deletion strains, locus YOR061W, strain CKA2, stronger effect = lower value 0.996 | S. cerevisiae deletion strains, locus YOR069W, strain VPS5, stronger effect = lower value 1 | S. cerevisiae deletion strains, locus YOR070C, strain gyp1, stronger effect = lower value 0.999 | S. cerevisiae deletion strains, locus YOR080W, strain dia2, stronger effect = lower value 1.02 | S. cerevisiae deletion strains, locus YOR083W, strain WHI5, stronger effect = lower value 1.01 | S. cerevisiae deletion strains, locus YOR106W, strain vam3, stronger effect = lower value 1.05 | S. cerevisiae deletion strains, locus YOR136W, strain idh2, stronger effect = lower value 0.997 | S. cerevisiae deletion strains, locus YOR144C, strain elg1, stronger effect = lower value 0.98 | S. cerevisiae deletion strains, locus YOR184W, strain ser1, stronger effect = lower value 1 | S. cerevisiae deletion strains, locus YOR231W, strain MKK1, stronger effect = lower value 0.959 | S. cerevisiae deletion strains, locus YOR265W, strain rbl2, stronger effect = lower value 1 | S. cerevisiae deletion strains, locus YOR270C, strain vph1, stronger effect = lower value 1.02 | S. cerevisiae deletion strains, locus YOR290C, strain snf2, stronger effect = lower value 0.985 | S. cerevisiae deletion strains, locus YOR316C, strain cot1, stronger effect = lower value 0.991 | S. cerevisiae deletion strains, locus YPL051W, strain arl3, stronger effect = lower value 1.02 | S. cerevisiae deletion strains, locus YPL055C, strain LGE1, stronger effect = lower value 1.04 | S. cerevisiae deletion strains, locus YPL078C, strain atp4, stronger effect = lower value 1.04 | S. cerevisiae deletion strains, locus YPL106C, strain sse1, stronger effect = lower value 1.02 | S. cerevisiae deletion strains, locus YPL240C, strain hsp82, stronger effect = lower value 1.01 | S. cerevisiae deletion strains, locus YPL241C, strain CIN2, stronger effect = lower value 0.992 | S. cerevisiae deletion strains, locus YPL256C, strain CLN2, stronger effect = lower value 0.974 | S. cerevisiae deletion strains, locus YPR119W, strain clb2, stronger effect = lower value 0.988 | S. cerevisiae deletion strains, locus YPR141C, strain kar3, stronger effect = lower value 0.965 | S. cerevisiae deletion strains, locus YPR163C, strain tif3, stronger effect = lower value 0.982 | S. cerevisiae deletion strains, locus YPR167C, strain met16, stronger effect = lower value 0.973 | S. cerevisiae deletion strains, strain wtn01, stronger effect = lower value 0.989 | S. cerevisiae strains, strain wild type, stronger effect = lower value 0.999
